SMILES strings stand for the structures.

Assay [1] relates to Vero E6 infected with SARS-CoV-2. In words: morphology score (similarity to uninfected cells); higher = more like uninfected cells. To be noted: 24 h.
For assay [2] the test system is unchanged. In words: SARS-CoV-2 infection rate relative to infected DMSO; higher = more infection, active = 60 or less. As to conditions: 24 h.

Turning to `CC(C)(C)c1cc(C(=O)/C(C#N)=N/Nc2cccc(Cl)c2)no1` (10 µM), the morphology score in assay [1] is -0.0513. Besides, in assay [2], the SARS-CoV-2 infection rate was 104% (inactive).

`Cc1cc(Nc2cc(N3CCN(C)CC3)nc(Sc3ccc(NC(=O)C4CC4)cc3)n2)n[nH]1` [tozasertib] (10 µM) registered a morphology score in assay [1] of 0.292. For the same molecule, the SARS-CoV-2 infection rate in assay [2] is 119% (inactive).

The molecule `CCc1cc(Cl)c(OC)c(C(=O)NC[C@@H]2CCCN2CC)c1O` [eticlopride] (10 µM) came in with a morphology score in assay [1] of 0.426. The SARS-CoV-2 infection rate in assay [2] was 63.5% (inactive).

On to `C[C@]1(COc2ccc(N3CCC(Oc4ccc(OC(F)(F)F)cc4)CC3)cc2)Cn2cc([N+](=O)[O-])nc2O1` [delamanid] (10 µM), for which the morphology score in assay [1] is -0.0971. In addition, in assay [2], the SARS-CoV-2 infection rate was 110% (inactive).

`COc1ccc(CCN(C)CCCC(C#N)(c2cc(OC)c(OC)c(OC)c2)C(C)C)cc1OC` (configuration not stated) [gallopamil] (10 µM): the morphology score in assay [1] is 0.176. In addition, the SARS-CoV-2 infection rate in assay [2] is 98% (inactive).

As for `CCOc1ccc2nc(SCCN3CCOCC3)[nH]c2c1` [afobazole] (10 µM), the morphology score in assay [1] is -0.0209. Also, in assay [2], the SARS-CoV-2 infection rate was 111% (inactive).

Take `Cc1sc(N)c(C(=O)c2cccc(C(F)(F)F)c2)c1C` (10 µM): the morphology score in assay [1] is -0.0662. Moreover, in assay [2], the SARS-CoV-2 infection rate is 99% (inactive).

With `NC(=O)C1=CN([C@@H]2O[C@H](COP(=O)(O)OP(=O)(O)OC[C@H]3O[C@@H](n4cnc5c(N)ncnc54)[C@H](OP(=O)(O)O)[C@@H]3O)[C@@H](O)[C@H]2O)C=CC1` (10 µM), the morphology score in assay [1] was -0.0816. In addition, the SARS-CoV-2 infection rate in assay [2] is 106% (inactive).

In turn, `CCCCc1nc(-c2ccc(OCCCN(CC)CC)cc2)cn1-c1ccc(Oc2ccc(Cl)cc2)cc1` [azeliragon] (0.833333 µM) came in with a morphology score in assay [1] of 0.129. Moreover, in assay [2], the SARS-CoV-2 infection rate was 93% (inactive).

The molecule `CN1C(=O)N[C@H](Cc2c[nH]c3c(Cl)cccc23)C1=O` [necrostatin-2] (10 µM) showed a morphology score in assay [1] of 0.131. In assay [2], the SARS-CoV-2 infection rate was 95% (inactive).

Take `CNc1nc(C)nc(N[C@H]2CCC[C@@H](C(=O)NCc3ccc(C#N)cc3C(F)(F)F)C2)n1` (10 µM): the morphology score in assay [1] was -0.0488. Moreover, in assay [2], the SARS-CoV-2 infection rate was 104% (inactive).

Regarding `C#C[C@]1(O)CC[C@H]2[C@@H]3CCC4=C(CCC(=O)C4)[C@H]3CC[C@@]21C` [noretynodrel] (10 µM), the morphology score in assay [1] is 0.0184. The SARS-CoV-2 infection rate in assay [2] was 108% (inactive).

Consider `c1cc(CN2CCCNCCNCCCNCC2)ccc1CN1CCCNCCNCCCNCC1` [plerixafor] (10 µM), for which the morphology score in assay [1] amounted to 0.0853. Further, the SARS-CoV-2 infection rate in assay [2] is 95.5% (inactive).

As to `OCCN1CCN(CCCN2c3ccccc3Sc3ccc(C(F)(F)F)cc32)CC1` [fluphenazine] (0.833333 µM), the morphology score in assay [1] is -0.174. Moreover, in assay [2], the SARS-CoV-2 infection rate is 116% (inactive).

As to `O=NN(CCCl)C(=O)NC1CCCCC1` [lomustine] (10 µM), the morphology score in assay [1] was -0.0183. Moreover, the SARS-CoV-2 infection rate in assay [2] is 108% (inactive).

`COc1cc2ncnc(Nc3ccc(F)c(Cl)c3)c2cc1OCCCN1CCOCC1` [gefitinib] (10 µM): in assay [1], the morphology score is -0.249. Further, the SARS-CoV-2 infection rate in assay [2] is 112% (inactive).

With `COC(=O)[C@@H](N)CS` [mecysteine] (10 µM), the morphology score in assay [1] was -0.052. In addition, the SARS-CoV-2 infection rate in assay [2] is 112% (inactive).

In the case of `CC(C)Nc1nc2cc(Cl)c(Cl)cc2n1[C@H]1O[C@@H](CO)[C@H](O)[C@@H]1O` [maribavir] (10 µM), in assay [1], the morphology score was -0.0681. For the same molecule, the SARS-CoV-2 infection rate in assay [2] is 122% (inactive).

On to `CCCC[C@H]1OC(=O)c2ccccc21` [butylphthalide] (10 µM), for which, in assay [1], the morphology score is -0.108. For the same molecule, the SARS-CoV-2 infection rate in assay [2] is 102% (inactive).

With `Cc1cc(O)c2c(c1)C(=O)c1cc(O)cc(O)c1C2=O` [emodin] (10 µM), in assay [1], the morphology score is 0.146. In assay [2], the SARS-CoV-2 infection rate was 106% (inactive).

In the case of `C=CCN1CCc2nc(N)sc2CC1` [talipexole] (10 µM), the morphology score in assay [1] was -0.1. Also, the SARS-CoV-2 infection rate in assay [2] was 104% (inactive).

`CCCCCCCCCCC[C@@H](C[C@@H]1OC(=O)[C@H]1CCCCCC)OC(=O)[C@H](CC(C)C)NC=O` [orlistat] (10 µM) yielded a morphology score in assay [1] of 0.226. The SARS-CoV-2 infection rate in assay [2] was 100% (inactive).

In assay [1], `CC(C)c1cc(C(=O)N2Cc3ccc(CN4CCN(C)CC4)cc3C2)c(O)cc1O` (10 µM) displayed a morphology score of 0.185. For the same molecule, the SARS-CoV-2 infection rate in assay [2] is 118% (inactive).

Turning to `Nc1cc(Cl)c(N=C2NCCN2)c(Cl)c1` [apraclonidine] (10 µM), in assay [1], the morphology score was -0.0224. Besides, the SARS-CoV-2 infection rate in assay [2] is 110% (inactive).

For `CC(=O)N[C@H](Cc1ccc2ccccc2c1)C(=O)N[C@H](Cc1ccc(Cl)cc1)C(=O)N[C@H](Cc1cccnc1)C(=O)N[C@@H](CO)C(=O)N[C@@H](Cc1ccc(NC(=O)[C@@H]2CC(=O)NC(=O)N2)cc1)C(=O)N[C@H](Cc1ccc(NC(N)=O)cc1)C(=O)N[C@@H](CC(C)C)C(=O)N[C@@H](CCCCNC(C)C)C(=O)N1CCC[C@H]1C(=O)N[C@H](C)C(N)=O` [degarelix] (10 µM), the morphology score in assay [1] was -0.277. Further, in assay [2], the SARS-CoV-2 infection rate was 115% (inactive).

For the molecule `CC/C=C(\C(=O)N[C@@H]1C(=O)N2C(C(=O)OCOC(=O)C(C)(C)C)=C(COC(N)=O)CS[C@H]12)c1csc(N)n1` [cefcapene-pivoxil] (10 µM), the morphology score in assay [1] was -0.175. Besides, in assay [2], the SARS-CoV-2 infection rate is 114% (inactive).
